# Data as given in PubChem BioAssay (NCI).
# Compounds without any hit were thinned out: in the full panel of roughly 83,000, 20% have a hit.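 Method: cells in 96-well plates; compound added at one concentration; 48 h incubation; percent growth measured; values under 10 scored active.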 A number with no mark means an inactive call. Active and inactive are the calls of the source.
# Legend:
# Experiment in all cases: NCI-60 one-dose screen, 48 h (100 = growth as untreated, 0 = no growth, -100 = all killed)
# Conditions in all cases: 10 µM unless noted
# T-47D breast = system: T-47D breast
# BT-549 breast = system: BT-549 breast
# MDA-MB-435 melanoma = system: MDA-MB-435 melanoma
# SW-620 colon = system: SW-620 colon
# MCF7 breast = system: MCF7 breast
# HCT-116 colon = system: HCT-116 colon
# HCC-2998 colon = system: HCC-2998 colon
# KM12 colon = system: KM12 colon
SMILES,growth (T-47D breast),growth (BT-549 breast),growth (MDA-MB-435 melanoma),growth (SW-620 colon),growth (MCF7 breast),growth (HCT-116 colon),growth (HCC-2998 colon),growth (KM12 colon)
COc1cc(Nc2cc(C)nc(N3CCN(c4ccnc5cc(Cl)ccc45)CC3)n2)cc(OC)c1,8.17% (active),41.8%,-2.88% (active),15.9%,5.32% (active),2.14% (active),7.77% (active),3.72% (active)
CSc1nc(NCc2ccccc2)c(C#N)c(-c2cccc([N+](=O)[O-])c2)n1,82.8%,95.8%,99.4%,96.5%,91.8%,87.1%,107%,98.2%
CN(C)S(=O)(=O)c1ccc(S(=O)(=O)Nc2cccc(Cl)c2N2CCCCC2)cc1,67.4%,88.4%,92.3%,97.1%,84.1%,61.6%,94.5%,94.5%
O=C1NC(=S)NC(=O)C1CC(=O)n1c(-c2ccccc2)nc2ccccc21,95.3%,100%,102%,98.6%,80.4%,104%,104%,101%
CCCCC(=O)OCC1OC(n2cnc3c(=S)nc[nH]c32)C(OC(=O)CCCC)C1OC(=O)CCCC (stereo not drawn),36.1%,43.9%,29.4%,23.5%,20.2%,27.3%,-0.586% (active),36.1%
O=[N+]([O-])c1ccc(Nc2nc(NCCN3CCOCC3)ncc2[N+](=O)[O-])cc1,100%,89%,97.8%,89.1%,79.8%,88.1%,93.4%,99%
Cc1nn(-c2cc(=O)[nH]c3ccccc23)c(N)c1C#N,104%,110%,106%,103%,97.5%,107%,115%,101%
N#Cc1nnn(-c2ccc(S(N)(=O)=O)cc2)c1NCC(=O)c1ccccc1,95.4%,98%,91.8%,97.2%,93.3%,95%,112%,99.4%
CCOC(=O)c1c(C)oc2ncnc(N3CCN(C(=S)Nc4ccccc4)CC3)c12,78.7%,92.4%,102%,90.5%,93.1%,97.3%,99.3%,96.4%
CSc1nc2c(c(=O)[nH]1)C1(C(=O)Nc3ccccc31)c1c(nc(SC)[nH]c1=O)N2,111%,107%,104%,99.1%,102%,106%,104%,103%
Cn1cc(C(=O)c2nc(-c3c[nH]c4ccccc34)no2)c2ccccc21,44.4%,69.7%,7.96% (active),56.8%,20%,47.1%,45.5%,21.9%
O=C(/C=C/c1cccc(Cl)c1)c1ccc(O)c(CN2CCN(c3cc4c(cc3F)c(=O)c(C(=O)O)cn4C3CC3)CC2)c1,44.9%,34%,44.7%,21.4%,28.3%,6.6% (active),61.3%,51.2%
O=C(/C=C/c1cccc([N+](=O)[O-])c1)c1ccc(O)c(CN2CCN(c3cc4c(cc3F)c(=O)c(C(=O)O)cn4C3CC3)CC2)c1,10.9%,6.04% (active),11.2%,-43% (active),1.85% (active),-59.5% (active),35.5%,-12.2% (active)
C=CCSSc1ncnc2c1ncn2C1OC(CO)C(O)C1O (stereo not drawn),24.3%,54.8%,22.5%,53.8%,4.74% (active),22.4%,35.1%,37.1%
COc1cc(/C=C/C(=O)Nc2cccnc2Nc2ccc(F)cc2)cc(OC)c1OC,93.3%,92.3%,97.4%,106%,88.3%,96.3%,109%,96.8%
O=C1CSC(=S)N1CCc1ccc(O)cc1,38.1%,105%,65.8%,53.8%,37.6%,71.5%,102%,8.84% (active)

SMILES,growth (T-47D breast),growth (BT-549 breast),growth (MDA-MB-435 melanoma),growth (SW-620 colon),growth (MCF7 breast),growth (HCT-116 colon),growth (HCC-2998 colon),growth (KM12 colon)
COc1cccc(/C=C2\SC(=Nc3ccc(NC(C)=O)cc3)NC2=O)c1OC,89.2%,97.8%,52.1%,92%,92.6%,98%,101%,89.4%
CN(C)[C@@H]1C(=O)C(C(=O)NCc2nc3[nH]cnc(=S)c3[nH]2)=C(O)[C@@]2(O)C(=O)C3=C(O)c4c(O)cccc4[C@@](C)(O)[C@H]3C[C@@H]12,40.4%,54%,33.8%,73.8%,16.6%,33.8%,16.3%,68.5%
COc1cc2c(cc1OC)C(Sc1ccc(SC)cc1)c1c(nc(N)c(C#N)c1N)O2 (stereo not drawn),-47.1% (active),-73.9% (active),-90.8% (active),-68.9% (active),-51.2% (active),-86.8% (active),-84.9% (active),-72% (active)
Oc1ccc(N=Cc2ccccc2O)cc1,89.4%,78.3%,110%,99.1%,92.8%,98.8%,116%,88.8%
CC1=NN(c2nc(-c3ccc(Cl)cc3)c(C#N)c(N3CCOCC3)n2)C(=O)C1,93.3%,66.1%,87.8%,85.2%,94.4%,94.3%,98.5%,99.7%
CC(=O)c1nc2ccccc2n1CC(=O)c1cccc(Cl)c1,-11.3% (active),34.9%,-27.4% (active),23%,1.85% (active),5.82% (active),29.9%,8.72% (active)
Cn1c(NCCc2ccc(O)c(O)c2)nc2c1c(=O)n(Cc1ccc(Cl)c(Cl)c1)c(=O)n2C,58%,67.1%,73%,76.5%,79%,64.8%,90.6%,71.9%
Cc1cn2c(/C=C3/C(=O)Nc4c3ccc3ccccc43)c(C(F)(F)F)nc2s1,28.1%,37.2%,-47.2% (active),18.2%,15.4%,30.6%,46.6%,15.3%
O=[N+]([O-])c1ccc2c(c1)Cc1cc(F)ccc1-2,94.4%,105%,96.9%,96.3%,84.4%,102%,102%,109%
O=C1/C(=C/c2ccc(Cl)cc2)SC(=S)N1CCc1ccc(O)cc1,54.2%,101%,92.9%,101%,114%,102%,107%,93.6%
Nc1ccn(-c2ccc(Br)cc2)c(=O)n1,202%,105%,96.6%,98.8%,108%,102%,29.7%,121%
Cc1ccc2c(C(C[N+](=O)[O-])c3ccco3)c(-c3ccccc3)[nH]c2c1 (stereo not drawn),16.1%,53.3%,-34% (active),17.1%,16.5%,19.6%,70%,20.2%
CC(=O)Oc1ccc(Cl)cc1CN(C(C)=O)C1CCCCC1,104%,107%,115%,105%,97.6%,102%,99.4%,112%
COc1ccc(-c2nn(-c3ccc(Cl)cc3)cc2-c2nc3ccccc3[nH]2)cc1,87.9%,113%,97.7%,84.6%,74.3%,87%,109%,102%
N#CN1CCC[C@H]1C(=O)N1CCc2c(-c3[nH]nc4ncccc34)cccc21,13%,-37.6% (active),-61.6% (active),15.1%,5.76% (active),-19.6% (active),-6.99% (active),-14% (active)
